Measurements published in PubChem BioAssay (Tox21).
“And” between values parts separate entries of the source, which are not always exact repeats. Equal values may be shown once. Inconclusive results are not listed. Entries that show only a call come without a potency. A structure can be active in one record and inactive in another. The source made the active and inactive calls. Unless noted, the call rests on the fitted dose curve.

Test: qHTS assay to identify small molecule agonists of the endoplasmic reticulum stress response signaling pathway (AID 1159516; active means well fitted activation curve with a large enough effect in the signal ratio in the repeat runs, not every such curve was filed as active; the % refers to the signal ratio)
Conditions: ESRE-bla HeLa, ER stress beta-lactamase reporter, 5 h; series mostly up to 61 µM; activation: at the top concentration
Summary of the method: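 Read-out is beta-lactamase cleavage of a FRET substrate (405 nm excitation; 460 and 530 nm emissions) in ESRE-bla HeLa cells after a 5 hr compound exposure at 37 C. Substrate incubation ran 2 hr at room temperature.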
Potency means the concentration at half of the fitted maximal effect.

Compound	Potency	activation
COCCOCCOCCO	inactive	
c1ccc2c(c1)ccc1ncccc12		-3.41% (inactive)
Cc1ccc(C(C)(C)C)cc1		0.455% (inactive)
CCCCCCCCCCCCO	inactive	
c1ccc2cc3ccccc3cc2c1	56.7 µM (active)	
CCO[Si](CCCNC(N)=O)(OCC)OCC	inactive	
Cc1ccc(S(=O)(=O)NCl)cc1	inactive	
CCC/C=C/C=O	inactive	
Cc1ccc(N)c([N+](=O)[O-])c1	inactive	
CC(C)(Oc1ccc(Cl)cc1)C(=O)O		2.5% (inactive)
CC/C=C\C/C=C\C/C=C\CCCCCCCC(=O)O		-6.02% (inactive)
CNC[C@H](O)c1ccc(O)c(O)c1	inactive	
C1COCCN1	inactive	
Brc1nc2ccccc2s1	inactive	
CN(C)/N=N/c1nc[nH]c1C(N)=O		-0.625% (inactive)
Cc1ccc(C)c(O)c1	inactive	
CCCCCCOCCOCCO		0.106% (inactive)
COC(=O)c1ccc(C)cc1		2.66% (inactive)
COc1cc([C@H]2Oc3cc([C@H]4Oc5cc(O)cc(O)c5C(=O)[C@@H]4O)ccc3O[C@@H]2CO)ccc1O	inactive	
NCCOCCO		5.16% (inactive)

Compound	Potency	activation
C[C@]12C=CC(=O)C=C1CC[C@H]1[C@@H]3C[C@@H](O)[C@](O)(C(=O)CO)[C@@]3(C)C[C@H](O)[C@@]12F	inactive	
O=S1(=O)CCCO1	inactive	
CC(=O)Nc1ccc2c(c1)Cc1cc(NC(C)=O)ccc1-2	inactive	
COc1ccc(C(=O)c2ccccc2O)c(O)c1	inactive	
CCCCCCC(C)O (stereo not drawn)	inactive	
CC1(C)C(C=C(Cl)Cl)C1C(=O)OCc1cccc(Oc2ccccc2)c1 (stereo not drawn)		5.31% (inactive)
Nc1ccc(O)c(N)c1		-2.36% (inactive)
c1ccc2ncccc2c1	inactive	
NC[C@H](O)c1ccc(O)c(O)c1	inactive	
OC[C@@H](O)[C@@H](O[C@@H]1O[C@H](CO)[C@H](O)[C@H](O)[C@H]1O)[C@H](O)[C@@H](O)CO	inactive	
C=C[C@@]1(C)CC(=O)[C@]2(O)[C@@]3(C)[C@@H](O)CCC(C)(C)[C@@H]3[C@H](O)[C@H](OC(C)=O)[C@@]2(C)O1		2.88% (inactive)
Cc1ccc([N+](=O)[O-])c(C)c1	inactive	
Clc1ccc(Sc2cc(Cl)c(Cl)cc2Cl)cc1		2.72% (inactive)
Nc1cc(Cl)c(N)c(Cl)c1	inactive	
O=C(O)CCCC(=O)O	inactive	
c1ccc2c(c1)ccc1cc3c(ccc4ccccc43)cc12	7.67 µM (active)	
COC(=O)C(C)Oc1ccc(Oc2ncc(C(F)(F)F)cc2Cl)cc1 (stereo not drawn)		0.955% (inactive)
C=CC(=O)OCCCC		-2.98% (inactive)
CCC(=O)O[C@H]1[C@H](O[C@@H]2[C@@H](C)[C@H](O[C@H]3C[C@@](C)(OC)[C@@H](O)[C@H](C)O3)[C@@H](C)C(=O)O[C@H](CC)[C@@](C)(O)[C@H](O)[C@@H](C)C(=O)[C@H](C)C[C@@]2(C)O)O[C@H](C)C[C@@H]1N(C)C	inactive	

Test: qHTS assay to identify small molecule agonists of the endoplasmic reticulum stress response signaling pathway - cell viability counter screen (AID 1159517); further: nearly all actives have a fitted effect of over 50% in size;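 on activity change, negative = cytotoxicity: HeLa cells carrying an ER stress response element beta-lactamase reporter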
Conditions: ESRE-bla HeLa viability, CellTiter-Glo luminescence, 5 h; series mostly up to 61 µM; activity change, negative = cytotoxicity: at the top concentration
Summary of the method: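 CellTiter-Glo was added to wells already read for beta-lactamase FRET, and luminescence was recorded 30 min later. Cells: ESRE-bla HeLa, 1,500 per well, compound exposure 5 hr at 37 C.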

Compound	activity change, negative = cytotoxicity	Potency
COCCOCCOCCO	-6.36% (inactive)	
c1ccc2c(c1)ccc1ncccc12		inactive
Cc1ccc(C(C)(C)C)cc1		inactive
CCCCCCCCCCCCO	-2.47% [at 78.8 µM] (inactive)	
c1ccc2cc3ccccc3cc2c1		inactive
CCO[Si](CCCNC(N)=O)(OCC)OCC	0.167% (inactive)	
Cc1ccc(S(=O)(=O)NCl)cc1		inactive
CCC/C=C/C=O		inactive
Cc1ccc(N)c([N+](=O)[O-])c1		inactive
CC(C)(Oc1ccc(Cl)cc1)C(=O)O		inactive
CC/C=C\C/C=C\C/C=C\CCCCCCCC(=O)O		inactive
CNC[C@H](O)c1ccc(O)c(O)c1	10.8% [at 28.5 µM] (inactive)	
C1COCCN1	0.879% [at 78.8 µM] (inactive)	
Brc1nc2ccccc2s1	-21.9% (inactive)	
CN(C)/N=N/c1nc[nH]c1C(N)=O		inactive
Cc1ccc(C)c(O)c1	-2.26% [at 78.8 µM] (inactive)	
CCCCCCOCCOCCO		inactive
COC(=O)c1ccc(C)cc1		inactive
COc1cc([C@H]2Oc3cc([C@H]4Oc5cc(O)cc(O)c5C(=O)[C@@H]4O)ccc3O[C@@H]2CO)ccc1O	1.65% (inactive)	
NCCOCCO		inactive

Compound	activity change, negative = cytotoxicity	Potency
C[C@]12C=CC(=O)C=C1CC[C@H]1[C@@H]3C[C@@H](O)[C@](O)(C(=O)CO)[C@@]3(C)C[C@H](O)[C@@]12F	-3.83% (inactive)	
O=S1(=O)CCCO1	2.44% [at 78.8 µM] (inactive)	
CC(=O)Nc1ccc2c(c1)Cc1cc(NC(C)=O)ccc1-2		inactive
COc1ccc(C(=O)c2ccccc2O)c(O)c1		inactive
CCCCCCC(C)O (stereo not drawn)	2.96% [at 78.8 µM] (inactive)	
CC1(C)C(C=C(Cl)Cl)C1C(=O)OCc1cccc(Oc2ccccc2)c1 (stereo not drawn)		inactive
Nc1ccc(O)c(N)c1		inactive and 54.9 µM (active)
c1ccc2ncccc2c1	0.855% (inactive)	
NC[C@H](O)c1ccc(O)c(O)c1		inactive
OC[C@@H](O)[C@@H](O[C@@H]1O[C@H](CO)[C@H](O)[C@H](O)[C@H]1O)[C@H](O)[C@@H](O)CO	13.5% (inactive)	
C=C[C@@]1(C)CC(=O)[C@]2(O)[C@@]3(C)[C@@H](O)CCC(C)(C)[C@@H]3[C@H](O)[C@H](OC(C)=O)[C@@]2(C)O1		21.9 µM (active) and 21.3 µM (active)
Cc1ccc([N+](=O)[O-])c(C)c1	0.36% (inactive)	
Clc1ccc(Sc2cc(Cl)c(Cl)cc2Cl)cc1		inactive
Nc1cc(Cl)c(N)c(Cl)c1	-16.6% (inactive)	
O=C(O)CCCC(=O)O		inactive
c1ccc2c(c1)ccc1cc3c(ccc4ccccc43)cc12		inactive
COC(=O)C(C)Oc1ccc(Oc2ncc(C(F)(F)F)cc2Cl)cc1 (stereo not drawn)	1.88% [at 78.8 µM] (inactive)	
C=CC(=O)OCCCC	12.6% (inactive)	
CCC(=O)O[C@H]1[C@H](O[C@@H]2[C@@H](C)[C@H](O[C@H]3C[C@@](C)(OC)[C@@H](O)[C@H](C)O3)[C@@H](C)C(=O)O[C@H](CC)[C@@](C)(O)[C@H](O)[C@@H](C)C(=O)[C@H](C)C[C@@]2(C)O)O[C@H](C)C[C@@H]1N(C)C	15.6% (inactive)	
